# Assay results reported in PubChem BioAssay (Tox21).
# “And” between values parts separate entries of the source, which are not always exact repeats. Equal entries are not always repeated. Results filed as inconclusive are left out. Some compounds were tested as several samples or in several runs, with calls that do not always agree. The source made the active and inactive calls. Unless noted, calls follow the shape of the dose curve; as a rule, active = well fitted curve in the direction sought with a large enough effect in the repeat runs; inconclusive = weak or mixed curves; inactive = no such curve, though single readings can be large; an effect the other way counts as inactive or inconclusive.
# Columns and labels:
# [1] = qHTS assay to identify small molecule agonists of the peroxisome proliferator-activated receptor delta (PPARd) signaling pathway - cell viability counter screen (AID 743211); also: nearly all actives have a fitted effect of over 55% in size; also: potency is read from the fitted curve at half-maximal effect
# In short: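 PPARd-bla HEK293H cells (3000/well) were pre-incubated 5 h at 37 C, then exposed to compound for 17 h at 37 C. After 2 h with LiveBLAzer substrate, CellTiter-Glo was added to the same wells; luminescence read after 30 min at room temperature.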
# [2] = qHTS assay to identify small molecule antagonists of the peroxisome proliferator-activated receptor delta (PPARd) signaling pathway - cell viability counter screen (AID 743213); also: nearly all actives have a fitted effect of over 50% in size; also: potency is read from the fitted curve at half-maximal effect
# In short: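 PPARd-bla HEK293H cells (3000/well) got compound plus 300 nM L165041 agonist for 17 h at 37 C. Viability in the same wells came from CellTiter-Glo luminescence after 30 min at room temperature.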
# [3] = qHTS assay to identify small molecule agonists of the farnesoid-X-receptor (FXR) signaling pathway - cell viability counter screen (AID 743218); also: nearly all actives have a fitted effect of over 45% in size; also: potency is read from the fitted curve at half-maximal effect
# In short: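 Readout: CellTiter-Glo luminescence, 30 min RT, multiplexed after the FXR-bla FRET reading. HEK 293T FXR-UAS-bla cells received compound 5 h post-plating and were incubated 16 h at 37 C.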
# [4] = qHTS assay to identify small molecule antagonists of the vitamin D receptor (VDR) signaling pathway - cell viability counter screen (AID 743225); also: nearly all actives have a fitted effect of over 50% in size; also: potency is read from the fitted curve at half-maximal effect
# In short: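 VDR-UAS-bla HEK 293T cells were plated and incubated 4 h at 37C, then dosed with compound plus 3 nM (final) 1-alpha,25-dihydroxyvitamin D3 for 16 h. After the 2 h beta-lactamase read, viability in the same wells was read as CellTiter-Glo luminescence after 30 min at room temperature.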
# [5] = qHTS assay to identify small molecule agonists of the NFkB signaling pathway - cell viability counter screen (AID 1159515; calls by dose curve; also: nearly all actives have a fitted effect of over 55% in size; also: potency is read from the fitted curve at half-maximal effect)
# In short: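 Plate 2,000 NFkB-bla ME-180 cells/well; incubate overnight. Add compounds, 5 hr at 37 C. Add FRET substrate, 1.5 hr RT. Add CellTiter-Glo, 30 min RT; read luminescence.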
# [6] = qHTS assay to identify small molecule antagonists of the retinoid-related orphan receptor gamma (ROR-gamma) signaling pathway - cell viability counter screen (AID 1159520); also: nearly all actives have a fitted effect of over 50% in size; also: potency is read from the fitted curve at half-maximal effect
# In short: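 Tet-on ROR gamma CHO cells (1,000/well) were plated 4 hr, given compounds in DMSO for 2 hr at 37 C, then induced with 1 uM final doxycycline for 16 hr. Viability was read as ATP by CellTiter-Glo luminescence after 30 min.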
# [7] = biological target: Nuclear receptor ROR-gamma (Homo sapiens) (UniProt P51449); test: qHTS assay to identify small molecule antagonists of the retinoid-related orphan receptor gamma (ROR-gamma) signaling pathway (AID 1159521; also: nearly all actives have a fitted effect of over 50% in size; also: potency is read from the fitted curve at half-maximal effect)
# In short: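 Tet-on ROR-gamma CHO cells with ROR response element-luciferase reporter; compounds added 2 hr before 1 uM doxycycline induction, then 16 hr at 37 C. Antagonism scored as decreased ONE-Glo luminescence.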
# [8] = qHTS assay to identify small molecule agonists of the AP-1 signaling pathway - cell viability counter screen (AID 1159525; calls by dose curve; also: nearly all actives have a fitted effect of over 55% in size; also: potency is read from the fitted curve at half-maximal effect)
# In short: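 Each titration point was normalised to DMSO and tetra n-octyl ammonium bromide controls. The read was Cell Titer Glo luminescence after 30 min at RT, following 5 h compound exposure of ME-180 AP-1-bla cells at 37 °C.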
# [9] = biological target: Bile acid receptor (Homo sapiens) (UniProt Q96RI1); test: qHTS assay to identify small molecule agonists of the farnesoid-X-receptor (FXR) signaling pathway (AID 743220; active = well fitted activation curve with a large enough effect in the signal ratio in the repeat runs, not every such curve was filed as active; the % refers to the signal ratio; also: % is scaled to controls: 0 for no effect and ±100 for the full control effect)
# Bile acid receptor (Homo sapiens), sequence (Q96RI1 whole entry, looked up): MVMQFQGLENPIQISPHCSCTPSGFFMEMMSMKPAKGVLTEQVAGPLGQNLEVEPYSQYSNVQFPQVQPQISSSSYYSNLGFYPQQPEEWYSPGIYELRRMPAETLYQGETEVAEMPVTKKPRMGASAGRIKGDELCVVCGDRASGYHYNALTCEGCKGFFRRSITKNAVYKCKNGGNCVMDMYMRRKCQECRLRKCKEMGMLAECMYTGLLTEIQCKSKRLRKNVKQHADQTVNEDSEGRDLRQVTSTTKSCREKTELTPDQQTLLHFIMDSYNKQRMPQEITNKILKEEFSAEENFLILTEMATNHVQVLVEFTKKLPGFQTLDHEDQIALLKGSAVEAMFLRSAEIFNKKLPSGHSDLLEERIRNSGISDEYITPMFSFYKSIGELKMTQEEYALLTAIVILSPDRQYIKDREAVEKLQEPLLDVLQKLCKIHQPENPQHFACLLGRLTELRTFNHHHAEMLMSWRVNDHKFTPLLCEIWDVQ
# In short: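 FXR-UAS-bla HEK 293T cells carrying a UAS-driven beta-lactamase reporter were plated for 5 h at 37C/5% CO2, then exposed to DMSO-dissolved Tox21 10K compounds for 16 h at 37C. A LiveBLAzer B/G FRET substrate was loaded for 2 h at room temperature before fluorescence reading.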
# [10] = qHTS assay to identify small molecule agonists of the vitamin D receptor (VDR) signaling pathway - cell viability counter screen (AID 743224); also: nearly all actives have a fitted effect of over 50% in size; also: potency is read from the fitted curve at half-maximal effect
# In short: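 In parallel with the bla FRET readout, cytotoxicity toward VDR-bla cells after 16 h compound exposure was assessed by CellTiter-Glo, with luminescence recorded after a 30 min room-temperature incubation.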
# [11] = biological target: Peroxisome proliferator-activated receptor delta (Homo sapiens) (UniProt Q03181); test: qHTS assay to identify small molecule agonists of the peroxisome proliferator-activated receptor delta (PPARd) signaling pathway (AID 743212; calls by dose curve; also: % is scaled to controls: 0 for no effect and ±100 for the full control effect)
# Peroxisome proliferator-activated receptor delta (Homo sapiens), sequence (Q03181 whole entry, looked up): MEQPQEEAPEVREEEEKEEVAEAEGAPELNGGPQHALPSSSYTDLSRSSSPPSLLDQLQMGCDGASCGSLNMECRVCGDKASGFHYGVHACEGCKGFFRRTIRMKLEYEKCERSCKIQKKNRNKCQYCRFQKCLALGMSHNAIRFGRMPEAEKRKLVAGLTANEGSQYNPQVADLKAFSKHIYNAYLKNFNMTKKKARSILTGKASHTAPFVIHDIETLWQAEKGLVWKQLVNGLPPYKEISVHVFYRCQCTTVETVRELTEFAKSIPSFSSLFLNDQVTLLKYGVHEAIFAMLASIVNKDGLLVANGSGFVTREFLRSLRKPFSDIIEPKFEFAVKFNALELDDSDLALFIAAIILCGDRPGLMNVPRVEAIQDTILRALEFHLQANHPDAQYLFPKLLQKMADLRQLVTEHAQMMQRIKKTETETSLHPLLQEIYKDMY
# In short: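 Cells expressing a UAS-driven beta-lactamase reporter (PPARd-bla HEK293H) were given test compounds after a 5 h settle and kept at 37 C. Reporter activity was then measured as FRET fluorescence using LiveBLAzer B/G substrate.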
# [12] = biological target: Peroxisome proliferator-activated receptor delta (Homo sapiens) (UniProt Q03181); test: qHTS assay to identify small molecule antagonists of the peroxisome proliferator-activated receptor delta (PPARd) signaling pathway (AID 743215; active = well fitted inhibition curve with a large enough effect in the signal ratio in the repeat runs, not every such curve was filed as active; the % refers to the signal ratio;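 also: cells stimulated with agonist L165041 at 300 nM final during compound exposure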; also: potency is read from the fitted curve at half-maximal effect)
# In short: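 Fluorescence from cleaved LiveBLAzer B/G FRET substrate (2 h, room temperature) reports PPARd-driven beta-lactamase in HEK293H UAS-bla cells. Cells had been treated 17 h at 37 C with compound plus 300 nM final L165041.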
# [13] = biological target: Vitamin D3 receptor (Homo sapiens) (UniProt P11473); test: qHTS assay to identify small molecule agonists of the vitamin D receptor (VDR) signaling pathway (AID 743222; calls by dose curve; also: % is scaled to controls: 0 for no effect and ±100 for the full control effect)
# Vitamin D3 receptor (Homo sapiens), sequence (P11473 whole entry, looked up): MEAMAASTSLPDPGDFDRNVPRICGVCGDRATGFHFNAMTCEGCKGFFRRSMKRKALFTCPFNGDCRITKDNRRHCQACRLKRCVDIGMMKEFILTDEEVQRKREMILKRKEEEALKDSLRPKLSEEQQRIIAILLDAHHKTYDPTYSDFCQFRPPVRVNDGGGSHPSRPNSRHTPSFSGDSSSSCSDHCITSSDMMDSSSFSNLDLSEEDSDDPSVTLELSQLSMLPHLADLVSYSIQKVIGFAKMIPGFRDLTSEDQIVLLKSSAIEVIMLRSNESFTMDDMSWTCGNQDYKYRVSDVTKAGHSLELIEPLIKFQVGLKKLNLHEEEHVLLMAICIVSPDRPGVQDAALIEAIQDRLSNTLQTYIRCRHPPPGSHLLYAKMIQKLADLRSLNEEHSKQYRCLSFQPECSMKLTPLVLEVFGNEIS
# In short: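 Following 4 h attachment at 37C, VDR-bla cells (2,000 per well) received DMSO-dissolved compounds or controls. After 16 h incubation, LiveBLAzer B/G FRET substrate was added and fluorescence read 2 h later at room temperature.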
# [14] = qHTS assay to identify small molecule agonists of the endoplasmic reticulum stress response signaling pathway - cell viability counter screen (AID 1159517; calls by dose curve; also: nearly all actives have a fitted effect of over 50% in size; also: potency is read from the fitted curve at half-maximal effect)
# In short: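 Cpd-treated ESRE-bla HeLa (5 hr, 37 C) → LiveBLAzer 2 hr RT → CellTiter-Glo 30 min RT → luminescence.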
# [15] = qHTS assay to identify small molecule antagonists of the farnesoid-X-receptor (FXR) signaling pathway - cell viability counter screen (AID 743221; active = well fitted cell-killing curve with a large enough effect in the repeat runs, not every such curve was filed as active; also: nearly all actives have a fitted effect of over 50% in size; also: potency is read from the fitted curve at half-maximal effect)
# In short: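 GeneBLAzer FXR-UAS-bla HEK 293T cells, compound plus chenodeoxycholic acid (50 uM final), 16 h at 37 C. CellTiter-Glo added to the same wells after the beta-lactamase read; luminescence read after 30 min at room temperature as viability.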
# [16] = biological target: Vitamin D3 receptor (Homo sapiens) (UniProt P11473); test: qHTS assay to identify small molecule antagonists of the vitamin D receptor (VDR) signaling pathway (AID 743223; active = well fitted inhibition curve with a large enough effect in the signal ratio in the repeat runs, not every such curve was filed as active; the % refers to the signal ratio; also: potency is read from the fitted curve at half-maximal effect)
# In short: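 VDR-bla cells were treated with compound plus 3 nM final 1alpha,25-dihydroxyvitamin D3 for 16 h at 37C. Beta-lactamase reporter read by B/G FRET substrate fluorescence after 2 h at room temperature. qHTS format.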
# [17] = qHTS assay to identify small molecule agonists of the AP-1 signaling pathway (AID 1159526; calls by dose curve; also: % is scaled to controls: 0 for no effect and ±100 for the full control effect)
# [18] = biological target: Retinoic acid receptor RXR-alpha (Homo sapiens) (UniProt P19793); test: qHTS assay to identify small molecule agonists of the RXR signaling pathway (AID 1159527; calls by dose curve; also: % is scaled to controls: 0 for no effect and ±100 for the full control effect; nearly all actives have a fitted effect of over 35% in size)
# Retinoic acid receptor RXR-alpha (Homo sapiens), sequence (P19793 whole entry, looked up): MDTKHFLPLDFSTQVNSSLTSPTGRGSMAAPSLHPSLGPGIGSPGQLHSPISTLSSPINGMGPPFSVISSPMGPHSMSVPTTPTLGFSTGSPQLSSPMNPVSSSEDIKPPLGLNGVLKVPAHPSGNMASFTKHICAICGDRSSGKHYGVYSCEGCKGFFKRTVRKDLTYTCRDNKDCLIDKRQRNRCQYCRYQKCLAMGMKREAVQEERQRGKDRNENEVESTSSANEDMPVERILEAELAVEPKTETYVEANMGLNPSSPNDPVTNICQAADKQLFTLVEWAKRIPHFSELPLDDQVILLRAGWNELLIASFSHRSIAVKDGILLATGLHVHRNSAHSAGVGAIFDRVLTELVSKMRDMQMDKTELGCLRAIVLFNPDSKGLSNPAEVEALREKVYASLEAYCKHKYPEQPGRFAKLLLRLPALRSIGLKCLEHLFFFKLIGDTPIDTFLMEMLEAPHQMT
# In short: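 GeneBLAzer RXR-alpha-UAS-bla HEK 293T cells in 2% charcoal-stripped FBS medium were exposed to compounds for 16 hr at 37 C in agonist mode. Beta-lactamase reporter read as 460/530 nm FRET ratio after 2 hr substrate loading.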
# [19] = biological target: Bile acid receptor (Homo sapiens) (UniProt Q96RI1); test: qHTS assay to identify small molecule antagonists of the farnesoid-X-receptor (FXR) signaling pathway (AID 743217; active = well fitted inhibition curve with a large enough effect in the signal ratio in the repeat runs, not every such curve was filed as active; the % refers to the signal ratio; also: potency is read from the fitted curve at half-maximal effect)
# In short: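 FRET fluorescence after 2 h room-temperature LiveBLAzer loading gives the readout. Prior step: FXR-bla HEK 293T cells, seeded and incubated 5 h, received test compounds plus 50 uM final CDCA for 16 h at 37 °C.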
structure (smiles),measurement,setting,value
On1ccccc1=S,Potency,[1],0.385 µM (active)
same,Potency,[2],0.685 µM (active)
same,Potency,[3],0.385 µM (active)
same,Potency,[4],inactive
same,Potency,[5],0.385 µM (active)
same,Potency,[6],5.39 µM (active)
same,Potency,[7],0.303 µM (active)
same,Potency,[8],21.7 µM (active)
Cc1ccc(O)c2ncccc12,Potency,[1],0.841 µM (active)
same,Potency,[2],1.19 µM (active)
same,Potency,[9],inactive
same,Potency,[10],0.944 µM (active)
same,Potency,[5],6.01 µM (active)
same,Potency,[6],21.1 µM (active)
same,Potency,[7],15 µM (active)
same,Potency,[8],16.9 µM (active)
CN1CCN(CCC(=O)N2c3ccccc3Sc3ccc(C(F)(F)F)cc32)CC1,Potency,[1],11.9 µM (active)
same,Potency,[11],inactive
same,Potency,[2],16.8 µM (active)
same,Potency,[12],29.8 µM (active)
same,Potency,[3],21.1 µM (active)
same,Potency,[9],inactive
same,Potency,[13],inactive
same,Potency,[10],21.1 µM (active)
same,Potency,[4],12 µM (active)
same,Potency,[5],inactive
same,Potency,[14],inactive
same,Potency,[8],inactive
CCCCCCCCCOC(=O)c1ccc(O)cc1,Potency,[1],27.1 µM (active)
same,Potency,[2],24.2 µM (active)
same,Potency,[3],48.3 µM (active)
same,Potency,[15],43 µM (active)
same,Potency,[10],17.1 µM (active)
same,Potency,[4],24.2 µM (active)
same,Potency,[5],54.2 µM (active)
same,Potency,[14],54.2 µM (active)
same,Potency,[8],38.3 µM (active)
Clc1ccccc1C(c1ccccc1)(c1ccccc1)n1ccnc1,Potency,[1],54.9 µM (active)
same,Potency,[2],inactive
same,Potency,[3],54.9 µM (active)
same,Potency,[13],inactive
same,Potency,[16],inactive
same,Potency,[4],inactive
same,Potency,[5],inactive
same,Potency,[6],24.3 µM (active) and inactive
same,Potency,[7],2.73 µM (active) and 7.5 µM (active)
same,Potency,[8],21.9 µM (active) and inactive
CC[C@H]1O[C@]2(CC[C@@H]1C)C[C@@H]1C[C@@H](C/C=C(\C)C[C@@H](C)/C=C/C=C3\CO[C@@H]4[C@H](O)C(C)=C[C@@H](C(=O)O1)[C@]34O)O2,Potency,[1],17.2 µM (active)
same,Potency,[2],15.3 µM (active)
same,Potency,[3],21.7 µM (active)
same,Potency,[15],17.2 µM (active)
same,Potency,[10],17.2 µM (active)
same,Potency,[4],21.7 µM (active)
same,Potency,[5],24.3 µM (active)
same,Potency,[14],24.3 µM (active)
same,Potency,[8],21.7 µM (active)
CCCCCCCCCCCC(=O)NCCCN(C)C,Potency,[1],21.9 µM (active)
same,Potency,[2],38.9 µM (active)
same,Potency,[3],34.7 µM (active)
same,Potency,[16],27.5 µM (active)
same,Potency,[10],21.9 µM (active)
same,Potency,[4],38.9 µM (active)
same,Potency,[5],54.9 µM (active)
same,Potency,[14],49 µM (active)
same,Potency,[7],30.6 µM (active)
COC(=O)c1cc(Cl)ccc1OC,Potency,[1],inactive
same,Potency,[11],inactive
same,Potency,[2],inactive
same,Potency,[12],inactive
same,Potency,[15],inactive
same,Potency,[13],inactive
same,Potency,[16],inactive
same,Potency,[10],inactive
same,Potency,[4],inactive
same,Potency,[5],inactive
same,Potency,[6],inactive
same,Potency,[7],inactive
same,Potency,[8],inactive
same,Potency,[17],inactive
same,Potency,[18],inactive
CCC(C)Nc1ccc(NC(C)CC)cc1 (centres undefined),Potency,[1],12.5 µM (active)
same,Potency,[2],22.3 µM (active)
same,Potency,[3],22.3 µM (active)
same,Potency,[9],inactive
same,Potency,[10],17.7 µM (active)
same,Potency,[4],8.88 µM (active)
same,Potency,[5],44.5 µM (active)
same,Potency,[6],31.2 µM (active)
N#CSc1ccc(N)c([N+](=O)[O-])c1,Potency,[1],55.3 µM (active)
same,Potency,[2],49.3 µM (active)
same,Potency,[9],inactive
same,Potency,[10],55.3 µM (active)
same,Potency,[5],inactive
same,Potency,[7],48.9 µM (active)
same,Potency,[8],inactive
Oc1ccc(C2(c3ccc(O)cc3)CC3CC2C2CCCC32)cc1 (centres undefined),Potency,[1],14.9 µM (active)
same,Potency,[2],23.6 µM (active)
same,Potency,[3],18.7 µM (active)
same,Potency,[16],47 µM (active)
same,Potency,[10],23.6 µM (active)
same,Potency,[4],33.3 µM (active)
same,Potency,[5],52.8 µM (active)
same,Potency,[6],52.3 µM (active)
same,Potency,[8],41.9 µM (active)
CC(=O)N1CCN(c2ccc(OC[C@H]3CO[C@](Cn4ccnc4)(c4ccc(Cl)cc4Cl)O3)cc2)CC1,Potency,[1],34.7 µM (active)
same,Potency,[2],27.5 µM (active)
same,Potency,[19],43.6 µM (active)
same,Potency,[3],49 µM (active)
same,Potency,[4],38.9 µM (active)
same,Potency,[5],61.6 µM (active)
same,Potency,[8],49 µM (active)
CCN1/C(=C/C=C/c2sc3ccccc3[n+]2CC)Sc2ccccc21,Potency,[1],14.6 µM (active)
same,Potency,[9],inactive
same,Potency,[10],4.61 µM (active)
same,Potency,[4],inactive
same,Potency,[5],inactive
same,Potency,[6],11.6 µM (active)
same,"viability change, negative = cytotoxic",[8],-11.9% [at 15.8 µM] (inactive)
Cc1c(C)c2c(c(C)c1OC(=O)CCC(=O)O)CC[C@@](C)(CCC[C@H](C)CCC[C@H](C)CCCC(C)C)O2,Potency,[1],inactive
same,Potency,[11],inactive
same,Potency,[2],inactive
same,Potency,[12],inactive
same,Potency,[3],inactive
same,Potency,[9],inactive
same,Potency,[15],inactive
same,Potency,[10],inactive
same,Potency,[4],inactive
same,Potency,[5],inactive
same,Potency,[6],27.6 µM (active)
same,Potency,[7],27.6 µM (active)
O=[N+]([O-])c1cc(Cl)c(Cl)c(Cl)c1Cl,Potency,[2],inactive
same,Potency,[3],inactive
same,Potency,[9],inactive
same,Potency,[15],inactive
same,Potency,[10],inactive
same,Potency,[4],inactive
same,Potency,[5],inactive
same,Potency,[6],inactive
same,Potency,[7],inactive
